# Bioassay records from PubChem.
# JMJD2A Tudor inh = qHTS Assay for Inhibitors of JMJD2A-Tudor Domain; Potency, µM (top dose mostly 114 µM), for the others: top-dose activity change, negative = inhibition, most hits filed as inhibitors; AID 504339, 2011; 390,000 compounds, 4.4% hits; AlphaScreen JMJD2A-Tudor / H3K4me3 peptide binding; further: on the % scale 0 is the no-effect control and ±100 the full control effect; nearly all actives have a fitted effect of over 50% in size
# G9a inh = qHTS Assay for Inhibitors of Histone Lysine Methyltransferase G9a; G9a H3K9 monomethylation, AlphaScreen, 2 h; Histone-lysine N-methyltransferase EHMT2 (Homo sapiens), Q96KQ7; 350,000 compounds, 8.8% hits; Potency, µM (highest dose often 102 µM), inactives show at the top dose activity, negative = inhibition, hits mostly inhibitors; further: on the % scale 0 is the no-effect control and ±100 the full control effect; nearly all actives have a fitted effect of over 75% in size
# Target sequence (Q96KQ7 913-1193 limits assumed): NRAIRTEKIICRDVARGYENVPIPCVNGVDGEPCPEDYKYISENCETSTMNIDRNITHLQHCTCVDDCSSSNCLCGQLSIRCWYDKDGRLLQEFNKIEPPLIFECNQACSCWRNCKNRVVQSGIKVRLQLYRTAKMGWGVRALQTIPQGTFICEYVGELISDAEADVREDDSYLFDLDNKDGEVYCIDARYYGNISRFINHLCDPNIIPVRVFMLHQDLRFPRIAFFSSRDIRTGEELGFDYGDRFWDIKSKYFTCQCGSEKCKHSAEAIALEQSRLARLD
#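 Using a bead-based AlphaScreen, monomethylated H3K9 product from 2 h room-temperature reactions (G9a 20 nM, peptide 500 nM, SAM 20 uM) was detected with 0.5 ug/mL rabbit anti-H3K9me1 antibody.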
# L3MBTL1 block = qHTS Assay for the Inhibitors of L3MBTL1; Lethal(3)malignant brain tumor-like protein 1 (Homo sapiens), Q9Y468; AlphaScreen L3MBTL1–H3K9me1 peptide binding; Potency, µM (doses to about 57.1 µM), for inactives: at the top dose activity, negative = inhibition, hits mostly inhibitors; 230,000 compounds, 0.66% hits; further: on the % scale 0 is the no-effect control and ±100 the full control effect; nearly all actives have a fitted effect of over 60% in size
#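 Read-out is AlphaScreen signal from streptavidin donor and nickel chelate acceptor beads (10 ug/mL final each) bridging L3MBTL1 (50 nM) and biotinylated K9-monomethylated H3(1-15) peptide (75 nM), after 30 min compound exposure at room temperature.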
# BAZ2B inh = qHTS Assay for Inhibitors of BAZ2B | 360,000 compounds, 4.4% hits | Potency, µM (titrated, usually from 114 µM), inactives show at the top dose activity change, negative = inhibition, hits mostly inhibitors | AlphaScreen BAZ2B-H3K14Ac peptide displacement | Bromodomain adjacent to zinc finger domain protein 2B (Homo sapiens), Q9UIF8 | AID 504333, 2011; further: on the % scale 0 is the no-effect control and ±100 the full control effect; nearly all actives have a fitted effect of over 60% in size
#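 Protein-peptide AlphaScreen: BAZ2B 50 nM, b-H3K14Ac 50 nM, 1x PBS pH 7.4 + 0.01% Tween-20. Preincubation 30 min RT; cpd 30 min RT (top 110 uM); beads 20 min RT, light-protected.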
# HP1b chromo inh = HTS for Inhibitors of HP1-beta Chromodomain Interactions with Methylated Histone Tails; AlphaScreen HP1-beta / biotin-H3K9me3 peptide binding; Potency, µM (highest dose often 114 µM), for the others: top-dose activity change, negative = inhibition, actives largely listed as inhibitors; 390,000 compounds, 0.56% hits; AID 540317, 2011; further: nearly all actives have a fitted effect of over 70% in size
# Target sequence (P83916 whole entry, looked up): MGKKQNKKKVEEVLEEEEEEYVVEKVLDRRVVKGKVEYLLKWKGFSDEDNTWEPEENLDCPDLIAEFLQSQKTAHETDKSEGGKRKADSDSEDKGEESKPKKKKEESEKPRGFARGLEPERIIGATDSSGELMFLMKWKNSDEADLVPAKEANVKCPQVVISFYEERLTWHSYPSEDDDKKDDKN
#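 Compound inhibition of the preformed complex between 50 nM HP1-beta and 50 nM biotinylated H3K9me3 peptide was read by AlphaScreen. Buffer was PBS pH 7.4 with 0.01% Tween-20. Incubations ran 30 min at room temperature, with 10 ug/mL donor/acceptor beads.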
# Starred values were filed as active, the others as inactive; ? = inconclusive; . = not tested or not shown; [ ] = remark or other dose. Hits are enriched below; roughly 11% of the tested compounds scored in any of these assays. The call rests on the fitted dose curve; in most records, active means well fitted inhibition curve with a large enough effect; inconclusive means small, poorly fitted or top-dose-only effect; inactive means no such curve, though single readings can be large or run the other way. Potency means the concentration at half of the fitted maximal effect.
SMILES,JMJD2A Tudor inh,G9a inh,L3MBTL1 block,BAZ2B inh,HP1b chromo inh
O=C(COC(=O)c1cccc2c1C(=O)c1ccccc1C2=O)NC1CCCCC1,39.8µM*,17.8µM*,-13.5%,39.8µM*,?
O=C1C=CC(=O)N1Cc1ccccc1,25.1µM*,1.78µM*,.,?,?
O=C(c1ccccc1)c1ccccc1C(=O)c1ccccc1,3.5%,13.9%[0.501 µM],8.0%,8.8%,23.6%
COc1cccc(-c2nc(N3CCN(C)CC3)c3ccccc3n2)c1O,?,?,-8.8%,?,-4.6%
CCNC(=O)c1cnc2sc(N3CCCCCC3)nn2c1=O,-9.0%,4.3%[59 µM],.,-11.5%,27.3%
CC1(C)Cc2c(sc(NC(=S)NC(=O)c3ccccc3)c2C(=O)O)CO1,-31.2%,39.8µM*,-5.5%,?,-25.2%
Cc1cc(N2C(=O)C(O)=C(C(=O)c3cc4ccccc4o3)C2c2ccc(OC(C)C)cc2)no1 (stereo not given),-3.1%,35.5µM*,.,-15.9%,15.0%
O=C(CSc1nnc(-c2cccnc2)o1)Nc1cccc(Cl)c1,-7.5%,44.7µM*,.,-8.4%,28.6%
COc1ccc2nc(SCC(=O)N3CCNC3=O)[nH]c2c1,2.2%,-44.6%,-4.4%,-27.2%,28.9%
COc1ccc(Cn2c(=S)[nH]c3ccsc3c2=O)cc1,-25.1%,8.91µM*,3.7%,6.7%,52.4%
O=C(Cn1nc(Cl)nc1Cl)c1ccc([N+](=O)[O-])cc1,-14.7%,6.3%,.,-6.0%,23.8%
COc1ccc(N2CC(NC(=O)CCCc3ccccc3)CC2=O)cc1 (stereo not given),4.2%,5.5%[59 µM],.,0.2%,37.4%
COc1ccc(-c2nc3cc(C)ccn3c2NC(=O)c2cccc(F)c2)cc1,-19.1%,1.7%[59 µM],.,-3.7%,12.5%
Cc1ccccc1N/C(=C(/C(Cl)=C(Cl)Cl)[N+](=O)[O-])n1nnc2ccccc21,?,10µM*,.,50.1µM*,-5.5%
O=C1OC2(CCCCC2)OC(=O)C1=CNc1ccc2c(c1)OCO2,-10.4%,8.2%[59 µM],18.5%,9.1%,20.1%
Cc1ccc2nc3sc(C(=O)Nc4c(C)[nH]c(=O)[nH]c4=O)c(N)c3cc2c1,-18.6%,10µM*,4.3%,-30.4%,21.7%
CC(C)[C@H](NC(N)=O)C(=O)Nc1cccc(S(=O)(=O)N2CCOCC2)c1,-3.5%,35.5µM*,5.5%,-7.6%,5.3%
Cc1ccc(NCCCn2cnc3c(OCc4ccccc4)ncnc32)cc1C,50.1µM*,.,.,.,?
CCC(CC)c1nnc(NC(=O)CN2C(=O)c3ccccc3C2=O)s1,-1.4%,44.7µM*,5.6%,-16.2%,7.4%
COc1ccc(NC(=O)c2ccc(-c3ccccc3Cl)o2)cc1,-7.2%,79.4µM*,10.8%,-3.9%,28.1%
CC1(C)Cc2c(sc(NC(=O)c3ccco3)c2C(=O)O)CO1,-15.7%,22.6%[12.7 µM],.,-2.1%,15.7%
Cc1ccc(-n2nc(C(=O)N3CCC(C)CC3)c(=O)n(C)c2=O)cc1,-3.8%,0.4%[59 µM],.,1.3%,21.1%[57 µM]
Cc1ccc(Cl)cc1NC(=O)NCc1cccnc1,6.8%,.,.,-0.8%,31.7%
Cc1nc2cc(C(=O)OCC(=O)Nc3cccc(Cl)c3)ccc2n1-c1ccccc1,-23.4%[57.1 µM],50.1µM*,-8.7%,5.0%,45.4%
O=C(c1ccco1)N1CCC2(CC1)CCN(c1ccccn1)CC2,.,3.7%[12.7 µM],.,.,.
SMILES,JMJD2A Tudor inh,G9a inh,L3MBTL1 block,BAZ2B inh,HP1b chromo inh
O=C(Nc1ccccc1)N1CC=C(c2ccccc2)CC1,.,-41.8%[12.7 µM],.,7.7%,.
O=c1ccc2ccc(O)c(O)c2o1,.,0.844µM*,.,.,.
COc1cc(CNc2ccc(N3CCCC3)cc2)ccc1OCc1ccccc1F,11.2µM*,10µM*,?,25.1µM*,20µM*
CN(C)CCCN(C(=O)c1ccc(C(=O)c2ccccc2)cc1)c1nc2cc3c(cc2s1)OCCO3,50.1µM*,.,.,31.6µM*,-5.8%
Cc1ccc(N2CC(C(=O)Nc3nnc(SCC(=O)N4CCOCC4)s3)CC2=O)cc1 (stereo not given),-8.1%,44.7µM*,.,-1.2%,35.2%
COc1ccccc1CNC(=O)c1cc(Sc2cccc(Cl)c2)nc2ccccc12,-10.4%,-1.6%[59 µM],.,51.7%,99.9%
CCn1nc(C)cc1C(=O)N1CCCC(Nc2ccc(C(C)C)cc2)C1 (stereo not given),-34.7%,50.1µM*,.,?,-4.9%
CN1CCN(c2nc(-c3ccccc3C(F)(F)F)nc3ccccc23)CC1,.,-4.2%[0.501 µM],.,.,.
c1ccn2c(c1)nc1c2nc2ccccn21,6.6%,-4.8%,9.8%,10.2%,22.2%
Cc1ccc(-c2ccc(/C=N\n3cnnc3)o2)c(Br)c1,?,?,3.8%,-27.2%,9.5%
CCCC(=O)Nc1ccc(C(=O)NNC(=O)c2ccccc2Br)cc1,-6.6%,22.4µM*,2.3%,9.7%[57.1 µM],7.2%
COc1ccc2[nH]cc(CCNc3ncncc3-c3ccccc3C(F)(F)F)c2c1,.,8.9%[0.501 µM],.,.,.
Cc1c2cnn(CC(=O)NCCc3ccccc3)c(=O)c2c(C)n1Cc1ccccc1,-2.7%,10.6%[59 µM],.,0.6%,21.3%
CCCCCC(=O)NC(=S)NNC(=O)CC,28.2µM*,?,.,33.0%,-8.2%
O=C(/C(=C/O)N=Nc1cccc(C(F)(F)F)c1)c1ccccc1,44.7µM*,44.7µM*,?,25.1µM*,?
Cc1c(O)ccoc1=O,28.2µM*,-121.6%[59 µM],9.6%,-21.3%,32.2%
COc1cccc(C(=O)N(Cc2nc(-c3ccc(Cl)cc3)no2)C(C)C)c1OC,-8.4%,-6.0%[59 µM],.,-14.8%,24.8%
CC(C)Oc1ccc(CNC(=O)c2ccc3nc(C(C)C)oc3c2)cc1,-9.3%,9.1%[59 µM],.,16.0%,49.1%[57 µM]
O=C1Nc2ccccc2SC(c2ccccc2)C1O (stereo not given),56.2µM*,10µM*,.,39.8µM*,-29.6%
O=c1c2ccccc2nnn1Cc1ccc(F)cc1,-6.3%,0.4%,15.3%,2.8%,-7.6%
O=[N+]([O-])c1ccc(/C=N/NS(=O)(=O)c2ccc(Cl)cc2)o1,?,3.55µM*,9.5%,-38.1%,24.0%
CC(C)OC(=O)CC1C(=O)NCCN1C(=S)NC(=O)c1cccs1 (stereo not given),-23.8%,44.7µM*,-1.6%,-21.4%,24.3%
COCCNC(=O)C1=CC(c2ccc3c(c2)OCO3)=NS(=O)(=O)N1C,-6.0%,-1.1%[59 µM],.,-0.6%,24.9%
COc1ccc(Br)cc1CNC(=O)C1CCCN(S(C)(=O)=O)C1 (stereo not given),-9.8%,-2.0%[12.7 µM],6.7%,9.0%,11.8%
